Out of some 52,000 compounds screened, about 1,700 (3.3%) were called active. The sample holds actives, similar compounds and a random draw of the others, so the mix is not that of the screen. No stated cut-off is given here; in the data, active means survival mostly below about 52% (no sharp cut-off); inactive means mostly above about 56%.
system: Wild type; test: S. aureus survival, RN4220 and DeltatarO strains – OD600, teichoic acid synthesis inhibitors, primary screen (AID 463173); details: S. aureus RN4220 wild type/DeltatarO growth, OD600, 18 h, active compounds read low, screened at 18.75 µg/mL (by protocol)

SMILES	survival
NC(=S)N/N=C/c1ccccc1OCC(=O)O	96% (inactive)
CCOc1ccc(C(CC(=O)Nc2cc(C)c(Cl)cc2OC)N2Cc3ccccc3C2=O)cc1OC (configuration not stated)	65% (inactive)
CCCN(C(=O)Cc1nc(-c2ccc(OC)cc2)no1)c1ccccc1C	87% (inactive)
COCCN(Cc1ccc(C)c(Br)c1)S(=O)(=O)c1ccc2[nH]c(=O)ccc2c1	-3% (active)
CCOC(=O)c1cnc2cc(C(F)(F)F)ccc2c1Nc1ccc(F)cc1F	-12% (active)
CCc1cccc(NC(=O)Cn2c(=O)n(CCc3ccc(OC)c(OC)c3)c(=O)c3ccccc32)c1	124% (inactive)
O=C(/C=C/c1ccc(Cl)cc1)N1CCC(c2nc3ccccc3o2)CC1	120% (inactive)
CCc1ccc(S(=O)(=O)Nc2ccc3oc(C)c(C(=O)OCCOC)c3c2)cc1	60% (inactive)
Cc1ccc(CNc2ccc(-c3nc(-c4ccncc4)no3)cc2[N+](=O)[O-])cc1	87% (inactive)
Cc1ccc(O)c(CNc2cccc3cccnc23)c1	107% (inactive)
Cc1ccc(NS(=O)(=O)c2ccc3c(c2)NC(=O)C(C)C(=O)N3)cc1F (configuration not stated)	86% (inactive)
CCCOc1ccc(C2C(=O)N(C3CCCCCC3)CC(=O)N2CCC2=CCCCC2)cc1OC (configuration not stated)	123% (inactive)
CCOc1ccc(-c2nnc(SCC(=O)NCCc3ccccc3)nc2-c2ccc(OCC)cc2)cc1	73% (inactive)
Cc1ccc(S(=O)(=O)NCC(Nc2cccc(Cl)c2)c2ccccc2)cc1 (configuration not stated)	68% (inactive)
CS(=O)(=O)c1cccc(S(=O)(=O)c2cccc(S(C)(=O)=O)c2)c1	86% (inactive)
COC(=O)C1=C(c2ccccc2)c2ccccc2S(=O)(=O)N1CC(=O)Nc1ccc(OC)cc1OC	154% (inactive)
Cc1nc2nc(SCC(=O)NCc3ccccc3Cl)nn2c(C)c1Cc1ccccc1	68% (inactive)
CCOC(=O)c1ccc(NC(=O)c2c(NCc3cc(OC)c(OC)cc3OC)sc3c2CCCC3)cc1	85% (inactive)
Cc1ccc(Cn2c(CO)cnc2SCC(=O)Nc2ccc(C)c(Cl)c2)cc1	-6% (active)
CCCCNc1cc(NC2CCCCC2)c2c3c(onc13)-c1ccccc1C2=O	117% (inactive)
CCOC(=O)C1CCN(C(c2ccccc2OC)c2c(O)cc(C)n(CCOC)c2=O)CC1 (configuration not stated)	70% (inactive)
CCn1c(=O)c2cc(C(=O)N(CCCOC(C)C)Cc3ccco3)sc2c2ccccc21	1% (active)

SMILES	survival
CC(=O)c1ccc(S(=O)(=O)Nc2ccc(-c3ccc(N4CCCCCC4)nn3)cc2)cc1	83% (inactive)
CC(Oc1ccccc1F)C(=O)N1CCC(c2nc3ccccc3o2)CC1 (configuration not stated)	-18% (active)
N#Cc1c(NC(=O)CN2CCCCC2)sc2c1CCC2	109% (inactive)
COc1ccc(CNC(=O)c2cc3sccc3n2C)cc1	67% (inactive)
CCC(O)c1cc2c(cc1NC(=O)c1cccc(Br)c1)OCCO2 (configuration not stated)	71% (inactive)
O=C(CCn1nc(-c2ccccc2)c2ccccc2c1=O)Nc1ccccc1	86% (inactive)
Cc1ccc(-n2nnnc2CNC(=O)c2cc(C(F)(F)F)cc(C(F)(F)F)c2)cc1C	-3% (active)
COc1ccc(NC(=O)Cn2cc(S(=O)(=O)N3CCN(c4ccccc4F)CC3)c3ccccc3c2=O)cc1Cl	100% (inactive)
Cc1ccc(C(=O)N2CCC(C(N)=O)CC2)cc1NC(=O)c1nsc2ccccc12	72% (inactive)
CCOc1ccc(NC(=O)c2c(NC(=O)Cc3ccccc3)sc3c2CCCC3)cc1	69% (inactive)
COc1ccccc1NC(=O)c1sc2nc(C)c(C(=O)Nc3ccc(C)cc3C)c(-c3ccccc3Cl)c2c1N	139% (inactive)
O=C(Nc1ccccn1)c1ccccc1O	110% (inactive)
CCCN(C(=O)COc1cc(=O)n(CC)c2ccccc12)c1ccc(C(C)C)cc1	-7% (active)
CCCN1CCN(C(=O)Cn2ncc3c4ccccc4n(Cc4cccc(Cl)c4)c3c2=O)CC1	80% (inactive)
Cc1sc2c(c1C)c(=O)n(CCc1ccccc1)c(=O)n2Cc1ccc(C(C)(C)C)cc1	85% (inactive)
CC1=C(C(=O)NCc2cccc(F)c2)C2(CCCCC2)OC1=O	10% (active)
Cc1cccc(Cn2c(CNS(=O)(=O)c3ccc(C(C)C)cc3)nc3cccnc32)c1	78% (inactive)
Cc1ccc(CNC(=O)c2cc(-c3ccc(C)cc3)nc3n[nH]c(-c4cccc([N+](=O)[O-])c4)c23)cc1	74% (inactive)
CC(=O)c1cccc(NC(=O)c2sc(-n3nc(C)c(Cc4ccc5c(c4)OCO5)c3C)nc2C)c1	94% (inactive)
CCc1ccc(Cn2c(CNS(=O)(=O)c3ccc(F)c(Cl)c3)nc3cccnc32)cc1	-3% (active)
COc1ccccc1NC(=O)C(Cc1ccccc1)NS(=O)(=O)c1ccc2c(c1)CCN2C(C)=O (configuration not stated)	80% (inactive)
Cc1ccccc1CN1C(=O)C(O)(CC(=O)c2cccc(Br)c2)c2ccccc21 (configuration not stated)	10% (active)

SMILES	survival
COC(=O)c1cc2oc(C)cc2n1Cc1ccc(Cl)cc1	72% (inactive)
N#Cc1ccc(S(=O)(=O)N2CCC(Oc3cccc(C(F)(F)F)c3)CC2)cc1	84% (inactive)
O=C(c1cc2c(Cl)nc3ccccc3c2s1)N1CCCCC1	58% (inactive)
CCOC(=O)c1c(NC(=O)c2ccc(OC)c(OC)c2)sc2c1CCCCC2	69% (inactive)
CSc1ccc(-c2nc3ncccn3c2Nc2ccc(C)c(C)c2)cc1	60% (inactive)
O=S(=O)(c1ccc2nc(Nc3cccc(F)c3)ccc2c1)N1CCCC1	75% (inactive)
CCOC(=O)c1ccc(NC(=O)c2ccc(-c3cccc(Cl)c3C)o2)cc1	59% (inactive)
CCc1ccccc1NC(=O)Cn1nc2c3cc(F)ccc3n(Cc3cccc(C)c3)cc-2c1=O	71% (inactive)
CCCNC(=O)c1ccc2c(c1)nc(C)n2-c1cccc(C)c1	82% (inactive)
CS(=O)(=O)N1CCN(C(=O)c2ccccc2)CC1	110% (inactive)
Cc1ccc(C2CCN(C(=O)Nc3ccc(Cl)cc3)C2)cc1 (configuration not stated)	71% (inactive)
Cc1ccc(SCC(=O)Nc2ccc3oc(-c4cccc(C)c4)nc3c2)cc1	96% (inactive)
Oc1c(C(c2ccccc2Cl)N2CCOCC2)sc2nc(-c3ccco3)nn12 (configuration not stated)	-2% (active)
CC(=O)Nc1ccc(NC(=O)CSc2nc3ccccc3nc2N2CCCCC2)cc1	90% (inactive)
CC(C)NS(=O)(=O)c1ccc(OCC(=O)N2CCN(c3ccccc3F)CC2)cc1	89% (inactive)
CC(=O)c1ccc(OC(=O)c2c(-c3ccccc3Cl)noc2C)cc1	56% (inactive)
CC(=O)Nc1c(C)nn(-c2ccccc2)c1N1CCC(C(=O)NCc2ccc(Cl)cc2)CC1	81% (inactive)
O=S(=O)(Nc1nc2n(n1)C(c1ccc(F)cc1)C=C(c1ccccc1)N2)c1ccc(Cl)cc1 (configuration not stated)	14% (active)
c1cc2c(cc1CNC1CCCC1)OCO2	104% (inactive)
CCOc1ccc(S(=O)(=O)N(C(C)=O)c2ccc3oc(C)c(C(=O)OC)c3c2)cc1	130% (inactive)
CCCCn1c2ccc(F)cc2c2nnc(SCCN3CCCCC3)nc21	139% (inactive)
CN(CCCNC(=O)c1cc2c(Cl)nc3ccccc3c2s1)Cc1ccccc1	45% (inactive)

SMILES	survival
Cc1c(-c2nnc(SCC(=O)Nc3ccc(Br)cc3)o2)nnn1-c1ccc(F)cc1	80% (inactive)
Cc1ccc(CCNC(=O)CCSCc2ccccc2F)cc1	-6% (active)
Cc1c(C(=O)N2CCCC2)oc2c1-c1nn(CC(=O)NCc3cccc(F)c3)cc1CC2	85% (inactive)
Cn1c(C(=O)NCc2ccc(F)cc2)cc2cc(S(=O)(=O)N3CCCCC3)ccc21	131% (inactive)
Clc1ccc(Nc2c(-c3ccccc3Cl)nc3ccc(Cl)cn23)cc1	25% (inactive)
Cc1ccc(NC(=O)Cn2c(=O)ccc3cc(S(=O)(=O)N4CCCC4)ccc32)cc1C	88% (inactive)
O=C(NCC1CCCO1)C1CC(=O)N(c2ccccc2)C1 (configuration not stated)	123% (inactive)
CC1(C)CC(=O)c2cc(C(=O)Nc3ccc(Cl)cc3)c(=O)[nH]c2C1	71% (inactive)
Cc1cn2c(=O)cc(COC(=O)c3ccc(NC(=O)c4ccc(F)cc4)cc3)nc2s1	70% (inactive)
COc1ccc(OCC(O)Cn2c(C(C)C)nc3ccccc32)cc1 (configuration not stated)	107% (inactive)
Cc1ccc(Cn2c(=O)n(-c3ccc(C)c(C)c3)c(=O)c3c(C)c(C)sc32)cc1	46% (active)
COc1ccc(CNC(=O)C(=O)Nc2ccc(OC)cc2OC)cc1	80% (inactive)
Cc1nn(C(=O)c2ccccc2)c(C)c1Sc1ccc(Cl)cc1	6% (active)
CC1=C(C(=O)Nc2ccccc2)C(c2ccccc2Cl)n2ncc(C(=O)Nc3cccc(C)c3)c2N1 (configuration not stated)	72% (inactive)
COc1ccc(NC(=O)c2cccn2-c2nnc(N3CCCCC3)s2)c(OC)c1	73% (inactive)
COC(=O)c1ccc(Cn2c(SCC(=O)N(C)c3ccccc3)nc3ccccc32)cc1	75% (inactive)
O=C(CSc1n[nH]c(-c2ccccc2)n1)NCCCc1ccccc1	69% (inactive)
COc1ccc(C(C)C)cc1S(=O)(=O)N1CC(C)OC(C)C1 (configuration not stated)	109% (inactive)
c1ccc(OCCn2c(COc3ccccc3)nc3ccccc32)cc1	-15% (active)
Cc1ccc(C)c(NC(=O)CCOc2ccccc2)c1	94% (inactive)
COc1ccc(Cn2c(CNS(=O)(=O)c3ccc(C)c(C)c3)nc3cccnc32)cc1	-1% (active)
